Bioassay records from PubChem BioAssay.
eIF4E 4G PPI: eIF4E–eIF4G protein interaction inhibitors, primary screen, biochemical, uHTS, TR-FRET, eIF4GI fragment. TR-FRET eIF4E-eIF4GI(517-606) binding, 2 h. inhibition, % at 21.7 µM. hit rate 0.37% among 220,000;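 active = inhibition above about 30%, limit read from the data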
PABP FP inh: PABP poly(A) RNA binding inhibitors, primary screen, biochemical, fluorescence polarization, uHTS; calls only at 35 µM; hit rate 1% among 290,000; AID 2014, 2009;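 also: calls also rest on retests at 20 µM and on dose response follow-up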
eIF4H inh: human eIF4H binding inhibitors, primary screen, translation initiation inhibitor project, biochemical, uHTS, fluorescence polarization; hit rate 0.94% among 290,000; Eukaryotic translation initiation factor 4H (Homo sapiens), Q15056; inhibition, % at 35 µM; AID 2012, 2009; eIF4H fluorescence polarization binding assay;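 also: calls also rest on retests at 20 µM and on dose response follow-up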
PERK inhibitor: block of dimerizer-induced PERK translation repression, primary screen, PERK inhibitor project, CHO PERK-DD cells, SEAP luminescence, HTS. inhibition, % at 5.6 µM. hit rate 0.17% among 220,000. CHO PERK-DD fusion, SEAP luminescence translation reporter. AID 1416, 2008. Eukaryotic translation initiation factor 2-alpha kinase 3 (Homo sapiens), Q9NZJ5;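 active = inhibition above the mean inhibition of all tested compounds plus 3 SD, set separately per screening campaign, cut at about 2.9% in these data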;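 also: PERK kinase domain activated by AP20187 dimerizer at 100 nM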
PABP1 MLLE inh: inhibitors of PABP1 MLLE–PAM2 peptide binding, primary screen, biochemical, fluorescence polarization, FITC-PAM2, GST-MLLE. hit rate 0.36% among 360,000. Polyadenylate-binding protein 1 (Homo sapiens), P11940. inhibition, % at 20 µM. AID 588489, 2011; in the data active = inhibition above about 35%, passing the limit was not always enough
A number is an active result; i = inactive; ? = inconclusive; nt = not tested or not shown; + = active, no number; ! = a repeat was not active; [ ] = remark or other dose. A selection: hits, their analogues and other compounds. The true share with any hit is near 1.6%. Unless noted, no rule for the calls is given here.

SMILES | eIF4E 4G PPI | PABP FP inh | eIF4H inh | PERK inhibitor | PABP1 MLLE inh
Cc1ccc(C)c(NC2=C(Cl)C(=O)OC2OC(C)C)c1 (centres undefined) | i | + | + | i | i
CC(=O)C1=CCC(c2ccc(C)o2)N(S(=O)(=O)c2ccc(C)cc2)C1 (centres undefined) | nt | nt | nt | nt | i
Cn1c(SCC(=O)N2CCCC2)nc2ccccc21 | i | i | + | i | i
CNC(=S)Nc1sc2c(c1C(=O)OC)CCC2 | i | + | ? | i | i
CCN(CC)C(=O)Cn1ncc2c1-c1ccccc1OC2 | i | i | 63 | i | i
CCOCCn1c(CN2CCN(C)CC2)nc2c1c(=O)n(C)c(=O)n2C | 90 | i | i | nt | i
Nc1cc2c(cc1[N+](=O)[O-])OCCO2 | i | i | i | i | i
O=C(COC(=O)c1ccc(F)cc1F)Nc1ccc2[nH]c(=O)[nH]c2c1 | i | i | i | i | i
C=CCn1c(C)nnc1SCC(=O)NC1CCCCC1 | nt | i | i | nt | i
O=C(CCCN1C(=O)CCC1=O)Nc1ccc(Br)cc1F | i | i | i | i | i
Cc1ccc(-n2c(-c3cc(-c4ccco4)[nH]n3)n[nH]c2=S)c(Br)c1 | i | + | ? | i | i
CCOc1ccc(CN(C)C(=O)CNC(=O)C2CCCCC2)cc1OC | nt | i | i | nt | i
O=C(NC(=S)N1CCCC1)c1ccccc1F | nt | nt | nt | nt | 44.4
COC(=O)c1cc(C(=O)OC)cc(-n2c(C)cc(C(=O)CC#N)c2C)c1 | i | + | 59.2 | i | i
S=c1[nH]nc(-c2cc(-c3ccco3)[nH]n2)n1-c1cccc2ccccc12 | i | ? | ? | i | i
Cn1c(O)c(C2=c3ccccc3=NC2=O)[nH]c1=S | i | i | i | i | i
CC(=O)N1CCN(c2ccc(NC(=S)NC(=O)COc3ccc(C(C)(C)C)cc3)cc2)CC1 | i | i | i | i | 43.8
COCCCn1c(=O)/c(=C/c2ccccc2OC(F)F)s/c1=C(\C#N)C(=O)NCCOC | nt | nt | nt | nt | i
Cc1ccc(S(=O)(=O)CCC(=O)Oc2ccc(-c3nnco3)cc2)cc1 | nt | nt | nt | nt | i
O=C(O)c1cccc(S(=O)(=O)N2CCN(C(c3ccccc3)c3ccccc3)CC2)c1 | i | i | i | i | i
Cc1ccc(N2C(=O)CC(Sc3ccccc3C(=O)O)C2=O)cc1C (centres undefined) | i | i | i | i | i
COc1ccc(-c2cn3cccnc3n2)cc1NC(=O)c1cc(OC)c(OC)c(OC)c1 | i | + | + | i | i
O=C(CSc1nc2sccc2c(=O)[nH]1)N1CCN(c2ccccc2)CC1 | nt | + | i | nt | i
C=CCn1c(N)c(C(=O)OCC)sc1=S | i | i | i | i | 49
Cc1cc(C)n2nc(SCC(=O)N3CCCC(C)C3)nc2n1 (centres undefined) | nt | nt | nt | nt | i
SMILES | eIF4E 4G PPI | PABP FP inh | eIF4H inh | PERK inhibitor | PABP1 MLLE inh
Cn1nc(C(=O)OCC(=O)Nc2ccc(S(N)(=O)=O)cc2)c2ccccc2c1=O | i | i | i | i | i
CN1C=CC2=C(C#N)C(N)C(C#N)(C#N)[C@H](c3ccccc3)[C@H]2C1 (some centres undefined) | i | i | ? | i | 48
CCCCn1c(N)c(C(=S)NC(=O)CC(C)(C)C)c(=O)n(C)c1=O | i | i | i | i | 48.0
O=C(O)CCCCCN1C(=O)C(O)=C(C(=O)/C=C/c2ccccc2)C1c1ccccc1[N+](=O)[O-] (centres undefined) | i | i | i | i | 47.1
O/N=C\c1cccn1-c1nccs1 | i | + | 10.5 | i | i
N#Cc1c(SCC(=O)Nc2nncs2)sc2c(O)cc(=O)[nH]c12 | nt | + | 100.8 | nt | i
Cc1ncc([N+](=O)[O-])n1CC(C)O (centres undefined) | i | +! | ? | i | i
CC(C)(C)C(=O)NC(=S)N1CCCC1 | i | i | i | i | i
O=C(NCCN1CCOCC1)c1ccc(/C=C2\Sc3ccccc3N(Cc3ccccc3F)C2=O)cc1 | nt | i | i | nt | i
Cc1ccc(N(CC(=O)Nc2ccc(Br)c(C)c2)S(=O)(=O)c2c(C)[nH]c(=O)[nH]c2=O)cc1 | nt | nt | nt | nt | i
CCOC(=O)C1CCN(C(=O)c2ccc3c(Cl)c4c(nc3c2)CCCC4)CC1 | nt | i | i | nt | i
Cc1ccc(N2C(=O)CC(Sc3ccccc3C(=O)O)C2=O)cc1 (centres undefined) | i | i | i | i | 50
CC1(C(=O)NS(=O)(=O)c2cccc(F)c2)CCN1C(=O)c1ccccc1 (centres undefined) | nt | nt | nt | nt | i
O=C(CN1C(=O)S/C(=C\c2ccccc2)C1=O)NCCCn1ccnc1 | nt | i | i | nt | 43
CCCCn1c(N)c(NCc2ccccc2)c(=O)[nH]c1=O | i | i | i | i | i
O=C(/C=C/c1ccco1)c1ccc(NC(=O)C23CC4CC(CC(C4)C2)C3)cc1 | i | + | ? | i | i
Cc1cc(C)n2nc(C(=O)Nc3ccc4c(c3)CCC4)nc2n1 | i | i | 2.1 | i | i
Nc1nc(-c2cccc(F)c2)cs1 | i | i | i | i | 39
CN1CCN(CCCNC(=O)c2ccc(/C=C3\Sc4ccccc4N(Cc4ccc(F)cc4)C3=O)cc2)CC1 | 35.0 | i | i | i | i
COC(=O)Nc1ccc(SCC(=O)c2cccc([N+](=O)[O-])c2)cc1 | nt | i | i | nt | 42.1
CCC(C)N(C(=O)COC(=O)CNC(=O)c1ccccc1F)C1CCS(=O)(=O)C1 (centres undefined) | i | i | i | i | i
Cc1ccc(S(=O)(=O)/C(C#N)=C/c2c(N3CC(C)OC(C)C3)nc3c(C)cccn3c2=O)cc1 (centres undefined) | i | + | 46.0 | i | i
Cc1ccc(S(=O)(=O)CCCS(=O)(=O)c2ccc(C)cc2)cc1 | i | i | i | i | i
Nc1nnc(SC2CC(=O)N(c3ccccc3)C2=O)s1 (centres undefined) | nt | i | i | i | 42
O=S(=O)([N-]c1nc2ccccc2nc1-[n+]1ccc(CCCc2ccccc2)cc1)c1cccs1 | i | + | 116.5 | i | i
SMILES | eIF4E 4G PPI | PABP FP inh | eIF4H inh | PERK inhibitor | PABP1 MLLE inh
O=[N+]([O-])c1ccc(SCc2ccco2)cc1N1CCOCC1 | i | i | i | i | i
CC(C)(C)CC(=O)Nc1ccc(-c2nnc3n2CCCCC3)cc1 | nt | + | 77.6 | nt | i
O=C(CSc1ncn(-c2ccccc2)n1)N1CCc2ccccc21 | 31.4[fluorescence artefact?] | i | i | i | i
COc1ccc(-n2cccc2/C=C2\C(=N)N3N=C(c4ccco4)SC3=NC2=O)cc1 | 45.8 | i | i | i | i
COC(=O)C1=C(C)NC(=O)C1(NS(=O)(=O)c1ccc(C)cc1)C(F)(F)F (centres undefined) | i | + | i | i | i
Oc1ccc(/C=N/Nc2ccc(C(F)(F)F)cn2)cc1 | i | i | i | i | i
O=C(O)c1ccccc1Nc1ccccc1C(=O)O | i | i | i | i | i
CCCN(Cc1nnc(-c2ccccc2Cl)o1)C(=O)c1cc([N+](=O)[O-])cc([N+](=O)[O-])c1 | i | i | i | i | i
CN(CC(=O)Nc1ccc(F)c(F)c1F)C(=O)c1ccc2c(c1)OCCO2 | nt | nt | nt | nt | i
